Laboratory results: the supplement of paper PMC10849652
Targets with a hit are over-represented here; the source holds about 8,800 in all. About 0.5% of all pairs of compound and target were hits.

Key:
Test in all cases: log2 fold change, soluble protein after heating vs DMSO (PISA); higher = thermal stabilisation; K562 lysate, 10 uM; active = over 0.2 and 3.5 SD of the protein, either way, in both replicates (recomputed)
ibrutinib = compound: C=CC(=O)N1CCC[C@@H](n2nc(-c3ccc(Oc4ccccc4)cc3)c3c(N)ncnc32)C1 [ibrutinib]
How it was run: (§1)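 K562 pellets were dounce-homogenised in PBS pH 7.4 containing 1 mM MgCl2, and the crude extract, at 1 mg/mL protein, was exposed to 10 μM compound for 30 min. Aliquots were heated for 3 min across 48°C-58°C, pooled, brought to 0.5% NP-40 at 4°C and spun at 21,000xg for 90 min, with the supernatant taken as soluble protein. TMTpro 16plex LC-MS/MS with equalised channel sums quantified that protein. Values are log-two fold changes in thermal stability relative to solvent controls, taken from duplicates.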

[1] = compound: CC(=O)c1cnc2ccc(-c3cc(Cl)c(O)c(Cl)c3)nc2c1N[C@H]1CC[C@H](CN(C)C)CC1
How it was run: as §1

ralimetinib = compound: CC(C)(C)Cn1c(N)nc2ccc(-c3[nH]c(C(C)(C)C)nc3-c3ccc(F)cc3)nc21 [ralimetinib]
How it was run: as §1

[2] = compound: CC(C)(O)CC(=O)NCCn1ccc2ncnc(Nc3ccc(Oc4cccc(C(F)(F)F)c4)c(Cl)c3)c21
How it was run: as §1

[3] = compound: CC(C)C1=C2N=C(C=C(N2N=C1)NCC3=CC=CC=C3)NCCCCCCN
How it was run: as §1

[4] = compound: CC1=C(C(CC(=O)N1)C2=CC=C(C=C2)C(F)(F)F)C(=O)NC3=C(C=C4C(=C3)C=NN4)F
How it was run: as §1

[5] = compound: CC1=C(C2=C(C=C1)C(=O)C3=CC=CC=C3N2CCCN)C
How it was run: as §1

[6] = compound: CC1=C(C=C(C=C1)NC(=O)C2=CC(=CC=C2)C(C)(C)C#N)NC3=CC4=C(C=C3)N=CN(C4=O)C
How it was run: as §1

[7] = compound: CC1=C(C=C(C=C1)NC(=O)C2=CC(=CC=C2)N(C)C)NC(=O)C3=CC=C(C=C3)O
How it was run: as §1

[8] = compound: CC1=CC=C(C=C1)SC2=C3C=C(SC3=CN=C2)C(=O)N
How it was run: as §1

vemurafenib = compound: CCCS(=O)(=O)Nc1ccc(F)c(C(=O)c2c[nH]c3ncc(-c4ccc(Cl)cc4)cc23)c1F [vemurafenib]
How it was run: as §1

[9] = compound: CCCS(=O)(=O)Nc1ccc(F)c(C(=O)c2c[nH]c3ncc(Cl)cc23)c1F
How it was run: as §1

barasertib = compound: CCN(CCCOc1ccc2c(Nc3cc(CC(=O)Nc4cccc(F)c4)[nH]n3)ncnc2c1)CCOP(=O)(O)O [barasertib]
How it was run: as §1

[10] = compound: CC[C@@H]1C(=O)N(C)c2cnc(Nc3ccc(C(=O)NC4CCN(C)CC4)cc3OC)nc2N1C1CCCC1
How it was run: as §1

volasertib = compound: CC[C@@H]1C(=O)N(C)c2cnc(Nc3ccc(C(=O)N[C@H]4CC[C@H](N5CCN(CC6CC6)CC5)CC4)cc3OC)nc2N1C(C)C [volasertib]
How it was run: as §1

[11] = compound: CCn1c(C(=O)N(C2CC2)C2CC2)cc2c3c(ncn3C)c(Nc3cc(C)n(C)n3)nc21
How it was run: as §1

[12] = compound: CCn1cc(-c2ccnc3[nH]c(-c4cccc(CN(C)C)c4)cc23)c(-c2ccc(NC(=O)N(C)C)cc2)n1
How it was run: as §1

[13] = compound: CN1CCC(CNc2ccc3ncc(-c4cccc(OC(F)(F)F)c4)n3n2)CC1
How it was run: as §1

saracatinib = compound: CN1CCN(CCOc2cc(OC3CCOCC3)c3c(Nc4c(Cl)ccc5c4OCO5)ncnc3c2)CC1 [saracatinib]
How it was run: as §1

sotrastaurin = compound: CN1CCN(c2nc(C3=C(c4c[nH]c5ccccc45)C(=O)NC3=O)c3ccccc3n2)CC1 [sotrastaurin]
How it was run: as §1

Measured: log2 fold change

NUP188 (UniProt Q5SRE5)
inactive: ibrutinib -0.026 | [1] 0.019 | ralimetinib 0.041 | [2] -0.021 | [3] -0.028 | [4] -0.005 | [5] 0.035 | [6] -0.04 | [7] 0.042 | [8] -0.018 | vemurafenib -0.006 | [9] -0.006 | barasertib 0.074 | [10] -0.067 | volasertib -0.077 | [11] 0.05 | [12] -0.031 | [13] -0.045 | saracatinib 0.029 | sotrastaurin 0.021

NBEAL2 (UniProt Q6ZNJ1)
inactive: ibrutinib -0.048 | [1] 0.011 | ralimetinib 0.023 | [2] -0.047 | [3] 0.003 | [4] 0.036 | [5] -0.011 | [6] 0.047 | [7] 0.06 | [8] -0.013 | vemurafenib -0.047 | [9] 0.021 | barasertib 0.045 | [10] -0.053 | volasertib -0.128 | [11] 0.01 | [12] 0.013 | [13] -0.037 | saracatinib 0.013 | sotrastaurin 0

NCOR2 (UniProt C9J0Q5)
inactive: ibrutinib -0.002 | [1] -0.001 | ralimetinib -0.026 | [2] -0.056 | [3] -0.034 | [4] 0.046 | [5] 0.022 | [6] -0.064 | [7] -0.014 | [8] -0.04 | vemurafenib 0.006 | [9] 0.021 | barasertib 0.024 | [10] 0.009 | volasertib 0.009 | [11] 0.056 | [12] 0.019 | [13] 0.036 | saracatinib -0.026 | sotrastaurin 0.032

NAT1 (UniProt P18440)
UniProt P18440, sequence (P18440 whole entry, looked up): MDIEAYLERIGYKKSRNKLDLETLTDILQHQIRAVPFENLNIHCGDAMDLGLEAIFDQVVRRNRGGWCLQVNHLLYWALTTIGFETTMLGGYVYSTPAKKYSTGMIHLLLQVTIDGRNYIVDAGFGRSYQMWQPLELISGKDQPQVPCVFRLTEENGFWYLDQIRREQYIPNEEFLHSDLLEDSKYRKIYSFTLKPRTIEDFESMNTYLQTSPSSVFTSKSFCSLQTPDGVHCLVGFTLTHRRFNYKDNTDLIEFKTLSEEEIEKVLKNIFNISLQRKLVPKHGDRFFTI
inactive: ibrutinib -0.089 | [1] -0.039 | ralimetinib 0.062 | [2] 0.019 | [3] -0.035 | [4] -0.001 | [5] -0.048 | [6] 0.034 | [7] 0.009 | [8] 0.052 | vemurafenib 0.04 | [9] -0.003 | barasertib -0.104 | [10] 0.003 | volasertib 0.009 | [11] -0.012 | [12] -0.149 | [13] -0.014 | saracatinib -0.001 | sotrastaurin 0.078

NMRAL1 (UniProt Q9HBL8)
UniProt Q9HBL8, sequence (Q9HBL8 whole entry, looked up): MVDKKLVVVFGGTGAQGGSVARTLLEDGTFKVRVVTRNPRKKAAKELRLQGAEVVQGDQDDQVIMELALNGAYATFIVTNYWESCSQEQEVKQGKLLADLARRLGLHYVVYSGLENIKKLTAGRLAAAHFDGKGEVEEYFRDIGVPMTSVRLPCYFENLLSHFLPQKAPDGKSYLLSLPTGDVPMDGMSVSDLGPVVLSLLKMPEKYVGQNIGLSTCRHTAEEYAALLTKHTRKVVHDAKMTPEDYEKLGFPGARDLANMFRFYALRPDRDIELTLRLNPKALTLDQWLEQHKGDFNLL
inactive: ibrutinib 0.122 | [1] 0.021 | ralimetinib 0.06 | [2] 0.012 | [3] -0.03 | [4] 0.047 | [5] -0.048 | [6] -0.01 | [7] -0.016 | [8] 0 | vemurafenib -0.03 | [9] -0.023 | barasertib 0.178 | [10] 0.045 | volasertib -0.046 | [11] 0.045 | [12] -0.092 | [13] 0.053 | saracatinib 0.011 | sotrastaurin -0.034

MYCBP2 (UniProt O75592)
inactive: ibrutinib 0.014 | [1] -0.027 | ralimetinib 0.033 | [2] -0.085 | [3] 0.014 | [4] 0.016 | [5] -0.028 | [6] 0.028 | [7] 0.036 | [8] -0.033 | vemurafenib -0.026 | [9] 0.036 | barasertib 0.037 | [10] 0.017 | volasertib -0.019 | [11] -0.01 | [12] -0.117 | [13] 0.083 | saracatinib 0.033 | sotrastaurin -0.029

OSBP (UniProt P22059)
inactive: ibrutinib -0.007 | [1] 0.003 | ralimetinib -0.019 | [2] -0.007 | [3] -0.19 | [4] 0.018 | [5] 0.04 | [6] -0.103 | [7] 0.011 | [8] -0.003 | vemurafenib -0.052 | [9] -0.007 | barasertib -0.004 | [10] -0.076 | volasertib -0.091 | [11] 0.041 | [12] -0.045 | [13] -0.032 | saracatinib 0.011 | sotrastaurin 0.026

NFATC2 (UniProt Q13469)
UniProt Q13469, sequence (Q13469 whole entry, looked up): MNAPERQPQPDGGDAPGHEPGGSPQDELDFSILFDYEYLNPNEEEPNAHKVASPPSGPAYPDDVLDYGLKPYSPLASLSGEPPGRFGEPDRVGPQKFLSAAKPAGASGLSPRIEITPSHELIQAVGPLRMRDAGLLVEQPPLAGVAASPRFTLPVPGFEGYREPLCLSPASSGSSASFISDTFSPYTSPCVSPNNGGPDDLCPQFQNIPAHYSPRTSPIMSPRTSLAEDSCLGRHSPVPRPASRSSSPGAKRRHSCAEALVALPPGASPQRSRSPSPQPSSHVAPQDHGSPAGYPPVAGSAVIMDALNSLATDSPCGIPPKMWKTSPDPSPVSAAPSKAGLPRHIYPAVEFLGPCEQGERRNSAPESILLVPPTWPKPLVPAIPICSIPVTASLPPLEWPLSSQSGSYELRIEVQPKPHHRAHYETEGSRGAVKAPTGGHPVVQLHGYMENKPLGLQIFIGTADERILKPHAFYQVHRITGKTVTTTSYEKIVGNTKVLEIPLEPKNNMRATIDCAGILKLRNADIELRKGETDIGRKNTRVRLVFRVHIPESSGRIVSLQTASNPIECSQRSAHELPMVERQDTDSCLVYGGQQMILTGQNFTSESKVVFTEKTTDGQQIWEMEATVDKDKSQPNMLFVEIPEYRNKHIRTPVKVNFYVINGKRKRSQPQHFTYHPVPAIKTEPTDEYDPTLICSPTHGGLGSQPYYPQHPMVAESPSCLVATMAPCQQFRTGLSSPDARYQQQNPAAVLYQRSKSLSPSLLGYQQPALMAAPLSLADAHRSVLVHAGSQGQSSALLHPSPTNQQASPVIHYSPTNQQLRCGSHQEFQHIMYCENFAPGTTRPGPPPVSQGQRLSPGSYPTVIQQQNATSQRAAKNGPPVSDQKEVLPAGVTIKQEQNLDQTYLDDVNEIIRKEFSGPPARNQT
inactive: ibrutinib 0.012 | [1] 0.039 | ralimetinib -0.022 | [2] -0.061 | [3] 0.026 | [4] 0.004 | [5] -0.018 | [6] -0.026 | [7] 0.033 | [8] -0.031 | vemurafenib -0.029 | [9] 0.032 | barasertib 0.011 | [10] 0.03 | volasertib -0.069 | [11] -0.006 | [12] 0.011 | [13] -0.002 | saracatinib 0.014 | sotrastaurin -0.016

NUB1 (UniProt Q9Y5A7)
UniProt Q9Y5A7, sequence (Q9Y5A7 whole entry, looked up): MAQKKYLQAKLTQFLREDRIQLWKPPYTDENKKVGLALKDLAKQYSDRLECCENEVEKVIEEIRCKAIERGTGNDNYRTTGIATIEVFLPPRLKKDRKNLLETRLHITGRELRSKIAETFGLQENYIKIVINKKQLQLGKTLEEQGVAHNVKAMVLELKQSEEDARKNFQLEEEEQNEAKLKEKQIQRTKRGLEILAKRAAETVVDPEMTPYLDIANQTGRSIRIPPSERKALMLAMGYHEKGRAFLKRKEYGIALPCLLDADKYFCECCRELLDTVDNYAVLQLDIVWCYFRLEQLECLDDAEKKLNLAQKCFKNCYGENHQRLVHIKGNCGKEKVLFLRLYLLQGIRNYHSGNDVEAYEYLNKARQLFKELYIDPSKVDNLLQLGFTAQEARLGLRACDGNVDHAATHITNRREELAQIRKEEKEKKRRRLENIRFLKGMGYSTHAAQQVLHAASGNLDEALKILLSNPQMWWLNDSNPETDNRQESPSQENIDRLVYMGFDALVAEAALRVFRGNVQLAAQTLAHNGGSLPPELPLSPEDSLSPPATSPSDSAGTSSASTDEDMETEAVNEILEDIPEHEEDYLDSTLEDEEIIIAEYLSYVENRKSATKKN
inactive: ibrutinib -0.001 | [1] 0.022 | ralimetinib -0.003 | [2] 0.018 | [3] -0.027 | [4] 0.014 | [5] -0.009 | [6] -0.028 | [7] 0.008 | [8] 0.02 | vemurafenib -0.007 | [9] 0.011 | barasertib 0.028 | [10] -0.052 | volasertib -0.056 | [11] 0 | [12] 0.008 | [13] -0.048 | saracatinib -0.009 | sotrastaurin 0.021

NFATC1 (UniProt O95644)
UniProt O95644, sequence (O95644 whole entry, looked up): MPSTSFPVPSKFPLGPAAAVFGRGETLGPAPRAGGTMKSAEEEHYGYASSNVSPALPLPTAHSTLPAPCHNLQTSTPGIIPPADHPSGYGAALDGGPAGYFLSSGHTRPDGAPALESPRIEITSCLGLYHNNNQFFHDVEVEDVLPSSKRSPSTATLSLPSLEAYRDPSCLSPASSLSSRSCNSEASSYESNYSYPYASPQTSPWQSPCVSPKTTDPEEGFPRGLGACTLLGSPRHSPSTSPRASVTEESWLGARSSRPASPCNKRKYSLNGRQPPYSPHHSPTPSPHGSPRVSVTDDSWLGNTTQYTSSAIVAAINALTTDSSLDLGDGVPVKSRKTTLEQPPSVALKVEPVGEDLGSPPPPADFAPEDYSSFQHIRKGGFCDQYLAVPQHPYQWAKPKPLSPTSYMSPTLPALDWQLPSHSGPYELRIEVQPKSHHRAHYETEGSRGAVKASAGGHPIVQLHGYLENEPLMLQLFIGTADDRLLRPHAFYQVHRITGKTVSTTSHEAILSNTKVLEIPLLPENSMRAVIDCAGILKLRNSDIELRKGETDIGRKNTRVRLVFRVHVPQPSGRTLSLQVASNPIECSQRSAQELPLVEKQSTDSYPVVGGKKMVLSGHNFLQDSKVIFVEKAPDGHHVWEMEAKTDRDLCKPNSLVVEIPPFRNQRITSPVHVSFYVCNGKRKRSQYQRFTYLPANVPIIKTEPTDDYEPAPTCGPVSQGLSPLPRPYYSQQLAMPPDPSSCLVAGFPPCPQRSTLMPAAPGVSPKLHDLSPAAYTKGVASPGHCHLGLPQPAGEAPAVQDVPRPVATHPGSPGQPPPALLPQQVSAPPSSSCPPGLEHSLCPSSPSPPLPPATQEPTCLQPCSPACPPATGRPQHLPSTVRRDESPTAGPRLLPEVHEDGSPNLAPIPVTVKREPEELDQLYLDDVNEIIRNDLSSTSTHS
inactive: ibrutinib 0.011 | [1] 0.06 | ralimetinib -0.004 | [2] -0.067 | [3] -0.038 | [4] 0.031 | [5] -0.047 | [6] 0.094 | [7] -0.015 | [8] -0.052 | vemurafenib 0.004 | [9] 0.058 | barasertib -0.015 | [10] 0.001 | volasertib 0 | [11] 0.007 | [12] -0.118 | [13] 0.064 | saracatinib 0.042 | sotrastaurin 0

MRPS18A isoform 2 (UniProt Q9NVS2)
active: [12] 0.306
inactive: ibrutinib -0.015 | [1] 0.006 | ralimetinib -0.015 | [2] -0.002 | [3] -0.046 | [4] 0.034 | [5] -0.131 | [6] 0.016 | [7] 0.043 | [8] -0.003 | vemurafenib 0.073 | [9] 0.03 | barasertib 0.037 | [10] 0.073 | volasertib -0.019 | [11] -0.04 | [13] -0.121 | saracatinib -0.042 | sotrastaurin 0.036

OARD1 (UniProt Q9Y530)
UniProt Q9Y530, sequence (Q9Y530 whole entry, looked up): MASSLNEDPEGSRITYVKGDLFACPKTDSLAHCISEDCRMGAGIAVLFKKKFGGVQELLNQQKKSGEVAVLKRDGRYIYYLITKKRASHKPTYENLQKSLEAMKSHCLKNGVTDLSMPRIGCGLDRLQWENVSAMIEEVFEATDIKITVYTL
inactive: ibrutinib -0.013 | [1] 0.003 | ralimetinib 0.003 | [2] 0.002 | [3] -0.01 | [4] -0.027 | [5] -0.046 | [6] 0.032 | [7] 0.035 | [8] 0.011 | vemurafenib -0.011 | [9] 0.004 | barasertib -0.01 | [10] -0.01 | volasertib -0.031 | [11] 0.022 | [12] -0.056 | [13] -0.034 | saracatinib 0.006 | sotrastaurin 0.002

MRPS12 (UniProt O15235)
inactive: ibrutinib -0.003 | [1] -0.008 | ralimetinib 0.011 | [2] -0.067 | [3] 0.007 | [4] -0.004 | [5] -0.138 | [6] 0.003 | [7] -0.028 | [8] -0.02 | vemurafenib 0.062 | [9] 0.035 | barasertib 0.003 | [10] 0.045 | volasertib 0.011 | [11] 0.001 | [12] -0.038 | [13] 0.001 | saracatinib 0.016 | sotrastaurin 0.028

NFATC2IP (UniProt Q8NCF5)
UniProt Q8NCF5, sequence (Q8NCF5 whole entry, looked up): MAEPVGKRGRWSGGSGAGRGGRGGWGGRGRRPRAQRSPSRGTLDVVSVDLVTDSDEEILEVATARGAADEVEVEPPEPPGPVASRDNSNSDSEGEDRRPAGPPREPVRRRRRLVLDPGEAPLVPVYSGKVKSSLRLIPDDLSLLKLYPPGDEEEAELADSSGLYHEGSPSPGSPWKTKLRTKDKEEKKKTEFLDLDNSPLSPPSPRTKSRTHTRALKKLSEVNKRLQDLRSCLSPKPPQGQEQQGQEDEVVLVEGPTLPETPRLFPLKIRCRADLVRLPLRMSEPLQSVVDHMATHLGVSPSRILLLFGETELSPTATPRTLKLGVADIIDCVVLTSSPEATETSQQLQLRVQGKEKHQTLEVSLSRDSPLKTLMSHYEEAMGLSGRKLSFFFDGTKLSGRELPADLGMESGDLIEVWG
inactive: ibrutinib 0.015 | [1] -0.037 | ralimetinib 0 | [2] -0.052 | [3] 0.01 | [4] -0.021 | [5] -0.019 | [6] -0.047 | [7] 0.013 | [8] 0.011 | vemurafenib -0.024 | [9] 0.069 | barasertib 0.041 | [10] 0.033 | volasertib 0.006 | [11] 0 | [12] 0.076 | [13] -0.031 | saracatinib 0.003 | sotrastaurin -0.004

NFKBIB (UniProt Q15653)
UniProt Q15653, sequence (Q15653 whole entry, looked up): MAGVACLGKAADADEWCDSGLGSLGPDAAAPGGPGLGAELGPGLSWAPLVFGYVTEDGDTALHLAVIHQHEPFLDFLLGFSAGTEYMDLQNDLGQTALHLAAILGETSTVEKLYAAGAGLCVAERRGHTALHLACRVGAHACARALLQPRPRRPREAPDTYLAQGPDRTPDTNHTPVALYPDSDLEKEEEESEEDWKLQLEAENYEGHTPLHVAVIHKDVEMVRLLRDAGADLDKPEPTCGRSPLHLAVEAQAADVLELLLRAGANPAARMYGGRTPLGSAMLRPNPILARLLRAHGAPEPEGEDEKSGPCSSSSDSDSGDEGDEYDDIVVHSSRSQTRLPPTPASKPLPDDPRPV
active: [12] -0.535
inactive: ibrutinib -0.034 | [1] -0.037 | ralimetinib 0.048 | [2] -0.008 | [3] -0.029 | [4] -0.012 | [5] 0 | [6] 0.033 | [7] 0.06 | [8] -0.037 | vemurafenib -0.058 | [9] 0.041 | barasertib -0.059 | [10] 0.099 | volasertib 0.068 | [11] -0.054 | [13] 0.096 | saracatinib -0.013 | sotrastaurin -0.002

OCRL (UniProt Q01968)
UniProt Q01968, sequence (Q01968 whole entry, looked up): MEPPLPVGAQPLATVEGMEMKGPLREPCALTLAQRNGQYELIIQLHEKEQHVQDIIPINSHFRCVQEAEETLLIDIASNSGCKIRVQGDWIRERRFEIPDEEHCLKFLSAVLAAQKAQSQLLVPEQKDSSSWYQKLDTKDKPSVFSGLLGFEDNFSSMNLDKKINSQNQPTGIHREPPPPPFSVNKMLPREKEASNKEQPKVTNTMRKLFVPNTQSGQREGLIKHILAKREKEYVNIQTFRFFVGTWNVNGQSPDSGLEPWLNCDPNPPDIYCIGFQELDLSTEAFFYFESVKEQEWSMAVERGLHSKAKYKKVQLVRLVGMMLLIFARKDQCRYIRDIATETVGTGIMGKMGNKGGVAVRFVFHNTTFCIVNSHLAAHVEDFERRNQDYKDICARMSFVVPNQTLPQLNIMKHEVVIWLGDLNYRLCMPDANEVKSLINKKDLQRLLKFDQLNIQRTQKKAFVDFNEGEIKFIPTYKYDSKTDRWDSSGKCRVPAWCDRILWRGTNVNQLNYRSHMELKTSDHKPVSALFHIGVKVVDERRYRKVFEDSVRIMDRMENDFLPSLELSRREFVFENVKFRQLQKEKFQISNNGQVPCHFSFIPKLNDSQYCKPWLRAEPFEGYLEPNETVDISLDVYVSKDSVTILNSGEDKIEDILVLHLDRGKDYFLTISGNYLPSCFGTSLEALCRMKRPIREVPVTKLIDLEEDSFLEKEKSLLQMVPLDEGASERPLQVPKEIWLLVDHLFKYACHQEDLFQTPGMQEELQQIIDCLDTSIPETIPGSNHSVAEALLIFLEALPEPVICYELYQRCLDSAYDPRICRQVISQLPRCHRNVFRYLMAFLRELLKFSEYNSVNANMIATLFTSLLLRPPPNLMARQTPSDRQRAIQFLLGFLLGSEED
inactive: ibrutinib 0.051 | [1] -0.038 | ralimetinib -0.016 | [2] 0.016 | [3] 0.044 | [4] 0.013 | [5] 0.036 | [6] 0.022 | [7] -0.002 | [8] 0.033 | vemurafenib 0.168 | [9] 0.014 | barasertib 0.04 | [10] 0.018 | volasertib -0.057 | [11] -0.032 | [12] -0.074 | [13] 0.049 | saracatinib 0.027 | sotrastaurin 0.019
